LASV entry inh: qHTS for Inhibitors of binding or entry into cells for Lassa Virus | hit rate 1.2% among 300,000 | Potency, µM (highest dose often 37.9 µM), for inactives: at the top dose activity change, negative = inhibition, hits mostly inhibitors | Lassa virus pseudotype entry inhibition, cell reporter; calls by dose curve; tested in HEK293 cells; further: potency means the concentration at half of the fitted maximal effect; on the % scale 0 is the no-effect control and ±100 the full control effect; nearly all actives have a fitted effect of over 50% in size
CHX counter-1: Cycloheximide Counterscreen for Small Molecule Inhibitors of Shiga Toxin; cell reporter, cycloheximide protein synthesis inhibition counterscreen; max response, %; hit rate 12% among 300,000; in the data active means max response mostly above about 13%, no sharp cut-off; inactive means mostly below about 14%; further: read at 38.3 µM for the half of the compounds with a filed dose; 0% is about no effect
Marburg entry inh: qHTS for inhibitors of binding or entry into cells for Marburg Virus. Potency, µM (titrated, usually from 37.8 µM), for inactives: top-dose activity change, negative = inhibition, hits mostly inhibitors. Marburg virus pseudotyped entry inhibition, cell reporter. hit rate 1.8% among 300,000; calls by dose curve; tested in HEK293 cells; further: potency means the concentration at half of the fitted maximal effect; on the % scale 0 is the no-effect control and ±100 the full control effect
Shiga toxin inh: A qHTS for Small Molecule Inhibitors of Shiga Toxin; Vero cells, Shiga toxin protein synthesis inhibition reporter; inhibition, % at 38.7 µM; hit rate 9.2% among 290,000; AID 2315, 2010; in the data active means inhibition mostly above about 28%, no sharp cut-off; inactive means mostly below about 43%; further: 0% is about no effect
HCV inhibitor: qHTS Assay for Inhibitors of Hepatitis C Virus (HCV); Huh7.5.1 HCVcc-Cre infection, luciferase reporter, 44 h; Potency, µM (series often up to 41.8 µM), for inactives: at the highest dose activity change, negative = inhibition, hits mostly inhibitors; hit rate 3.4% among 340,000; AID 651820, 2012; active means well fitted inhibition curve with a large enough effect; inconclusive means small, poorly fitted or top-dose-only effect, or another doubt; inactive means no such curve, though single readings can be large or run the other way; further: potency means the concentration at half of the fitted maximal effect; on the % scale 0 is the no-effect control and ±100 the full control effect
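1,000 cells/well; 4 h culture; + compound; + HCVcc-Cre (~0.5 moi); 44 h; luciferase substrate, RT 15 min; read 15 sec.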
FMDV antiviral: High Throughput Screening for Foot and Mouth Disease Virus Antivirals. FMDV antiviral cell-based qHTS. Potency, µM (top dose mostly 57.9 µM), for the others: at the top dose activity change, negative = inhibition, most hits filed as inhibitors. hit rate 1.2% among 410,000; calls by dose curve; tested in HEK293T cells; further: read-out not given here; potency means the concentration at half of the fitted maximal effect; on the % scale 0 is the no-effect control and ±100 the full control effect; nearly all actives have a fitted effect of over 45% in size
CHX counter-2: Cycloheximide Counterscreen for Small Molecule Inhibitors of Shiga Toxin (Confirmatory); shares compounds with Shiga toxin inh; Cycloheximide counterscreen, protein synthesis reporter, Shiga toxin assay; Potency, µM (doses to about 38.3 µM), without a hit: at the highest dose activity (activation), actives largely listed as activators; hit rate 3% among 510; calls by dose curve; further: potency means the concentration at half of the fitted maximal effect; 0% is about no effect
Numbers without * were called inactive; ? = inconclusive; nt = no result shown; + = active, no number; [ ] = dose if it differs, or a comment. Most compounds without a hit are left out; they make up all but 13% or so of the library.

SMILES | LASV entry inh | CHX counter-1 | Marburg entry inh | Shiga toxin inh | HCV inhibitor | FMDV antiviral | CHX counter-2
Cc1ccc(OCC(=O)N/N=C\c2ccc(C)o2)c(C)c1 | -13% | 6 | 15%[46.1 µM] | -12 | -10% | 12% | nt
COc1ccc(/C=C2\N=C(c3c(-c4ccccc4)noc3C)OC2=O)cc1OC | 3% | -1 | 4% | -21 | 24% | -14% | nt
COc1ccccc1C(=O)NNC(=O)c1ccc2ccccc2c1 | nt | 1 | nt | nt | 5% | 0% | -1%
O=C(CSC1=Nc2ccccc2N=C(c2ccc(F)cc2)C1)Nc1ccccc1 | 11%[46.1 µM] | nt | nt | nt | nt | -22% | nt
COc1cc2c(c(OC)c1OC)-c1c(cc(OC)c(OC)c1OC)CC(C)C(C)C2 (configuration not stated) | nt | 8 | nt | 32* | nt | nt | 2%
O=C(COC(=O)c1cncc(Br)c1)Nc1nnc(-c2ccccc2)o1 | nt | nt | nt | nt | 8% | -6% | nt
COc1cc(C2C(S(=O)(=O)c3ccccc3)CON2C)ccc1OCc1ccc(F)cc1 (configuration not stated) | 9% | 12 | ? | 43* | 3% | -7% | 5%
Cc1ccc(CN(C(=O)COc2cc(C)c(Cl)c(C)c2)c2ccccn2)o1 | 4%[46.1 µM] | nt | -2%[46.1 µM] | nt | nt | -9% | nt
COc1ccc(-c2nnc(SCC(=O)Nc3cc(C)on3)n2N)cc1OC | 3% | -1 | 10% | -3 | -1% | -1% | nt
O=C(NC1CCCC1)c1cc(Cl)ccc1[N+](=O)[O-] | 8% | 14 | ? | 27* | 0% | -17% | -4%
Cc1ccc(-c2csc(Nc3ccc(S(N)(=O)=O)cc3)n2)o1 | 5% | 10 | 22%[46.1 µM] | -3 | -7% | ? | nt
Nc1ccc(-c2cc(-c3ccc(N)cc3)nc(-c3ccccc3)n2)cc1 | ? | 5 | -2% | -4 | 1% | 6% | nt
Cc1ccccc1S(=O)(=O)Nc1ncnc2ccccc12 | 3% | -1 | 2%[46.1 µM] | 33* | -12% | 18% | -2%
COC(=O)C1=NN(C(=O)c2ccc(C)cc2)C(O)(c2ccc(Cl)cc2)C1 (configuration not stated) | -5% | -1 | 17% | 3 | 4% | nt | nt
COc1ccc(NC(=O)CN2CCN(c3nc(-c4ccc(F)cc4)cs3)CC2)c(OC)c1 | 9% | -3 | -24%[46.1 µM] | 36* | ? | -28% | -2%
COc1ccc(N2CCN(C(=O)CCS(=O)(=O)c3ccc4c(c3)NC(=O)CO4)CC2)cc1 | nt | -5 | nt | 6 | 0% | 0% | nt
CCN1CCN(Cc2ccc3c(c2)Cc2ccccc2-3)CC1 | nt | 21 | -1% | 28 | nt | nt | nt
COc1ccc(-c2cn3c(C)c(C(=O)NC(C)C)sc3n2)cc1 | 0% | 8 | 9% | 53* | 5% | 19% | 3%
CC(C)CN(C(=O)COC(=O)C12CC3CC(CC(O)(C3)C1)C2)c1c(N)n(Cc2ccccc2)c(=O)[nH]c1=O | nt | nt | nt | nt | nt | -2% | nt
CCOC(=O)/C(C(=O)Nc1ccc(Br)cc1)=C1/NC(C)(C)Cc2ccccc21 | ? | 11 | 23% | 45* | -18% | -1% | ?
Cc1cccc(OCCn2cccc2/C=C2/C(=O)NC(=O)N(Cc3ccco3)C2=O)c1 | -22%[46.1 µM] | 14 | 6%[46.1 µM] | 21 | -7% | -2% | nt
O=c1c(-c2ccc(O)cc2)coc2cc(O[C@@H]3O[C@H](CO)[C@H](O)[C@H](O)[C@H]3O)ccc12 | nt | 11 | nt | 49* | nt | nt | 3%
COC(=O)c1ccc(N2CCN(C)CC2)c(NC(=O)c2sc3ccccc3c2Cl)c1 | 4%[46.1 µM] | nt | -3%[46.1 µM] | nt | ? | -19% | nt
COc1ccc(-c2onc(C)c2C)cc1S(=O)(=O)NCCc1ccco1 | -10%[46.1 µM] | 11 | -22%[46.1 µM] | -3 | -29% | -23% | nt
O=C(NCC(=O)N1CCCC(C(F)(F)F)C1)c1ccc(Oc2ccccc2)cc1 (configuration not stated) | nt | 20 | nt | 21* | ? | ? | -1%
SMILES | LASV entry inh | CHX counter-1 | Marburg entry inh | Shiga toxin inh | HCV inhibitor | FMDV antiviral | CHX counter-2
O=C(O)c1cc(S(=O)(=O)Nc2ccc(OCc3ccccc3)cc2)ccc1Br | 8%[46.1 µM] | 10 | 14%[46.1 µM] | 40* | -12% | 22% | ?
Cc1ccc(N/C(C(Cl)=C(Cl)Cl)=C(/Cl)[N+](=O)[O-])c(C)c1 | 10% | 9 | -31% | 23* | ? | -3% | -2%
O=C(Cn1cnc2cc([N+](=O)[O-])ccc2c1=O)NCc1ccc(Cl)cc1 | 6% | 6 | -19%[46.1 µM] | 47* | -22% | -21% | -1%
COc1ccccc1NC(=O)CSc1nnc(CC(=O)Nc2ccccc2F)n1C | 6%[46.1 µM] | 11 | 10%[46.1 µM] | 56* | 22% | 35% | -2%
CC1=C(C)C(OCCBr)N(c2cc(O)c(Cl)cc2F)C1=O (configuration not stated) | 13%[46.1 µM] | 5 | -2%[46.1 µM] | 43* | 14% | 0% | -3%
Cc1cc(C)cc(OCc2nc(-c3cccnc3)no2)c1 | 2%[46.1 µM] | -5 | -12%[46.1 µM] | -8 | -4% | -5% | nt
COc1ccc(NC(=O)c2cc(C)on2)cc1OC | 38% | -1 | 0% | 28* | ? | 0% | 9%
COc1ccc(N(C(=O)c2csnn2)C(C(=O)NC2CCCC2)c2cccs2)cc1 (configuration not stated) | 0%[46.1 µM] | -6 | 6%[46.1 µM] | 56* | 1% | 27% | -4%
CCC(C)(O)c1[nH]c2ccc(C(F)(F)F)cc2c1C (configuration not stated) | nt | -3 | nt | 18* | -25% | -22% | 1%
COc1ccc2[nH]c(-c3ccccc3)cc(=O)c2c1 | nt | 17 | nt | + | nt | nt | ?
CC(=O)c1ccc(N2CCN(S(=O)(=O)c3ccc4c(c3)CC(C)N4C(C)=O)CC2)cc1 (configuration not stated) | ? | 11 | ? | 34* | 6.3µM* | ? | 9%
CC1CCCC(C)N1C(=O)Cn1nnc(-c2ccccc2)n1 (configuration not stated) | nt | 4 | nt | 33* | 6% | 23% | -1%
Cc1cc(C)n(-c2nc3c(c(=O)[nH]c(=O)n3C)n2Cc2cccc(Br)c2)n1 | 8% | 4 | 5% | 84* | -3% | -13% | -3%
COc1c(NC(C)=O)c2c(c([N+](=O)[O-])c1OC)C(=O)OC2 | -6% | nt | 1% | nt | 2% | -8% | nt
CCN(C(=O)COC(=O)c1[nH]c(C)c(C(C)=O)c1C)C1CCS(=O)(=O)C1 (configuration not stated) | 2% | -3 | 20% | -5 | 0% | 8% | nt
COC(=O)c1cc(=O)c2c([N+](=O)[O-])ccc(OC)c2o1 | 2% | -2 | -15% | -4 | -4% | -1% | nt
O=C(CCn1cnnn1)Nc1ccccc1 | ? | 9 | 5% | 22* | -3% | 3% | -3%
NS(=O)(=O)c1cccc(NC(=O)c2ccc3nc[nH]c3c2)c1 | 10% | -2 | 2% | -4 | 26% | -3% | nt
COc1ccc(CCN2C(=O)c3cccnc3C2=O)cc1OC | 6% | -3 | -10%[46.1 µM] | 7 | -8% | 4% | nt

Assay outcomes (PubChem)
